Over roughly 81,000 sequences, “one-hybrid fitness for binding NBS DNA” has its median near -0.1; the highest 2% begin near 0.36. The entries come from a sample that favours the highest values as a whole.

B1: Caulobacter ParB omega fusion; a variant is named by its letters at X, in order, B8GW30 (parent)
chain: MESVVVGEPGMSEGRRGLGRGLSALLGEVDAAPAQAPGEQLGGSREAPIEILQRNPDQPRRTFREEDLEDLSNSIREKGVLQPILVRPSPDTAGEYQIVAGERAWRAAQRAGLKTVPIMVRELDDLAVLEIGIIENVQRADLNVLEEALSYKVLMEKFERTQENIAQTIGKSXSHVANXMRLLXLPDEVQSYLVSGELTAXHARAIAAAADPVALAKQIIEGGLSVRETEALARKAPNLSAGKSKGGRPPRVKDTDTQALESDLSSVLGLDVSIDHRGSTGTLTITYATLEQLDDLCNRLTRGI

The test covers variants of B1. Put plainly: one-hybrid fitness for binding NBS DNA (the Noc-binding site; scaled: cognate 1, non-cognate 0); higher = stronger binding. The note with it: with NBS DNA site. The method in brief:
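Fitness is the rescaled log change in variant-to-wild-type read ratio, measured by Illumina sequencing of plasmids before and after bacterial one-hybrid selection. The scale puts cognate at 1 and non-cognate at 0. Selection of Caulobacter ParB libraries, four specificity codons randomised, took place in E. coli USO with a HIS3 reporter, site 19 bp from the promoter, over 48 hours at 37°C on M9-minus-histidine with 0.1 mM IPTG and 5 mM 3-AT.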
Turning to YGDI, the “one-hybrid fitness for binding NBS DNA” value is ≤ 0.2.

Turning to FTRD, the “one-hybrid fitness for binding NBS DNA” value was ≤ 0.2. The figure for NWLT is ≤ 0.2; for YDPL it is ≤ 0.2.

On to LENS, for which the “one-hybrid fitness for binding NBS DNA” value was ≤ 0.2.

Consider ALND, for which the “one-hybrid fitness for binding NBS DNA” value was ≤ 0.2. As for TGNW, the “one-hybrid fitness for binding NBS DNA” value was ≤ 0.2. KKKR: the “one-hybrid fitness for binding NBS DNA” value was 0.523. Take KHVR: the “one-hybrid fitness for binding NBS DNA” value is ≤ 0.2. Take KHKS: the “one-hybrid fitness for binding NBS DNA” value was ≤ 0.2. Consider KTKR, for which the “one-hybrid fitness for binding NBS DNA” value amounted to 0.555.

For KHKR, the “one-hybrid fitness for binding NBS DNA” value was 0.396. The figure for KKVT is ≤ 0.2; for KTKP it is ≤ 0.2; for NKKR it is 0.3. The figure for KKVR is ≤ 0.2; for KKKT it is 0.427. The figure for NKKT is ≤ 0.2; for KTVR it is ≤ 0.2; for SSSH it is ≤ 0.2. For the variant GTSM, the “one-hybrid fitness for binding NBS DNA” value was ≤ 0.2.

As for MDYV, the “one-hybrid fitness for binding NBS DNA” value is ≤ 0.2. Next, FTRY: ≤ 0.2. The figure for SQTT is ≤ 0.2; for RWDE it is ≤ 0.2.

GLVI: the “one-hybrid fitness for binding NBS DNA” value was ≤ 0.2. The figure for CLLR is ≤ 0.2; for DYKR it is ≤ 0.2; for FWPR it is 0.486. Consider KYYR, for which the “one-hybrid fitness for binding NBS DNA” value is ≤ 0.2.

Take NMKR: the “one-hybrid fitness for binding NBS DNA” value was 0.201. Next, SYYR: ≤ 0.2; KYKR: 0.414; SYKR: 0.378. Next, KMKR: 0.4. The figure for SYVR is ≤ 0.2. Turning to KMVR, the “one-hybrid fitness for binding NBS DNA” value is ≤ 0.2. The figure for FWDR is ≤ 0.2. Next, FWPP: ≤ 0.2; RDNL: ≤ 0.2. The figure for KNNH is ≤ 0.2; for FMCG it is ≤ 0.2. Regarding KYLR, the “one-hybrid fitness for binding NBS DNA” value is ≤ 0.2. Next, VTMQ: ≤ 0.2. The figure for RNIC is ≤ 0.2.

For the variant AMWM, the “one-hybrid fitness for binding NBS DNA” value is ≤ 0.2. The figure for TRYP is ≤ 0.2; for RGPH it is ≤ 0.2. Consider VTSA, for which the “one-hybrid fitness for binding NBS DNA” value was ≤ 0.2. The figure for MRFI is ≤ 0.2. Next, CKWS: ≤ 0.2; NQKR: ≤ 0.2; KQKR: 0.425.

FCKR: the “one-hybrid fitness for binding NBS DNA” value came out at 0.392.

For the variant FSKR, the “one-hybrid fitness for binding NBS DNA” value is 0.218. With KKKS, the “one-hybrid fitness for binding NBS DNA” value turned out to be 0.425.

Turning to KCKR, the “one-hybrid fitness for binding NBS DNA” value turned out to be 0.397. Consider FPKR, for which the “one-hybrid fitness for binding NBS DNA” value is ≤ 0.2. Take KPKR: the “one-hybrid fitness for binding NBS DNA” value was ≤ 0.2.

As for KKVS, the “one-hybrid fitness for binding NBS DNA” value is ≤ 0.2. The figure for DQKR is ≤ 0.2; for KSKR it is 0.342. Next, KKKN: ≤ 0.2; YLQM: ≤ 0.2. For MIYY, the “one-hybrid fitness for binding NBS DNA” value was ≤ 0.2. WSMT: the “one-hybrid fitness for binding NBS DNA” value was ≤ 0.2. Take YVTI: the “one-hybrid fitness for binding NBS DNA” value is ≤ 0.2. Next, WDTC: ≤ 0.2. As for QSSV, the “one-hybrid fitness for binding NBS DNA” value is ≤ 0.2. The figure for QADV is ≤ 0.2. Next, QMRV: 0.45; QSDV: ≤ 0.2. The figure for QCSV is ≤ 0.2. Turning to QMDV, the “one-hybrid fitness for binding NBS DNA” value is ≤ 0.2. The figure for QMYV is ≤ 0.2; for QRSV it is 0.388. Next, QAYV: ≤ 0.2. Next, QARV: 0.376. Regarding QSYV, the “one-hybrid fitness for binding NBS DNA” value is ≤ 0.2.

Turning to QSRV, the “one-hybrid fitness for binding NBS DNA” value stood at 0.396. Next, QYAA: 0.237.

As for RQRI, the “one-hybrid fitness for binding NBS DNA” value is ≤ 0.2.

On to SPGV, for which the “one-hybrid fitness for binding NBS DNA” value was ≤ 0.2. Turning to RRPE, the “one-hybrid fitness for binding NBS DNA” value was ≤ 0.2.

The record behind these values is a collection of fitness landscapes (doi:10.1016/j.celrep.2020.107928).
